Source: PubChem BioAssay (NCI)
This is part of a sample that, as a whole, favours compounds with a hit. Of some 83,000 tested, about 20% had one in any assay.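 Plates (96-well) were seeded with cells, treated with compound at one concentration, and incubated for 48 hours before percent growth was determined.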 Calls of active or inactive are those of the source. Rule for the calls: active = growth percent below 10; inactive = the rest.

What was measured:
Experiment in all cases: NCI-60 one-dose screen, 48 h (100 = growth as untreated, 0 = no growth, -100 = all killed)
Details in all cases: 10 µM unless noted
NCI-H23 lung = test system: NCI-H23 lung
NCI-H226 lung = test system: NCI-H226 lung
NCI-H322M lung = test system: NCI-H322M lung
HOP-62 NSCLC = test system: HOP-62 NSCLC
NCI-H460 lung = test system: NCI-H460 lung
HOP-92 NSCLC = test system: HOP-92 NSCLC
NCI-H522 lung = test system: NCI-H522 lung
A549/ATCC NSCLC = test system: A549/ATCC NSCLC
786-0 renal = test system: 786-0 renal
COLO 205 colon = test system: COLO 205 colon

Measured: growth

COc1cccc(COc2ccc(NC(=O)Nc3ccc(Cl)c(C(F)(F)F)c3)cc2)c1
inactive: NCI-H23 lung 21.1% | NCI-H226 lung 43.2% | NCI-H322M lung 16.3% | HOP-62 NSCLC 34.3% | NCI-H460 lung 17.5% | NCI-H522 lung 22.1% | A549/ATCC NSCLC 16% | 786-0 renal 34.5%
active: HOP-92 NSCLC 6.12%

CC(C)c1sc(NC(=O)c2cc(NC(=O)c3cc(NC(=O)c4cscn4)cn3C)cn2C)nc1C(=O)NCCCN(C)C
active: NCI-H23 lung -22.3% | NCI-H226 lung -54% | HOP-92 NSCLC -22.9% | NCI-H522 lung -74.8% | COLO 205 colon -63%
inactive: NCI-H322M lung 19.9% | HOP-62 NSCLC 16.1% | NCI-H460 lung 89.9% | A549/ATCC NSCLC 105% | 786-0 renal 64.8%

COc1cccc(-c2c(C#N)c(-c3ccc(Cl)cc3)nc3n[nH]c(-c4ccc(Cl)cc4)c23)c1
active: HOP-92 NSCLC -5.01%
inactive: NCI-H23 lung 64.5% | NCI-H226 lung 47.8% | NCI-H322M lung 82.8% | HOP-62 NSCLC 53.8% | NCI-H460 lung 34.3% | NCI-H522 lung 43.8% | A549/ATCC NSCLC 41.9% | 786-0 renal 46.1%

C/C(=N\N=C1/C(=O)Nc2ccccc21)c1ccc2c(c1)Nc1ccccc1S2
inactive: NCI-H23 lung 34.8% | NCI-H226 lung 56.3% | NCI-H322M lung 71.3% | HOP-62 NSCLC 82.9% | NCI-H460 lung 43.8% | HOP-92 NSCLC 82.7% | NCI-H522 lung 43.7% | A549/ATCC NSCLC 66.9% | 786-0 renal 71.4% | COLO 205 colon 52.6%

N#Cc1ccc(C(=O)Nn2c(N)cc3ccccc3c2=O)cc1
inactive: NCI-H23 lung 93.8% | NCI-H226 lung 84.4% | NCI-H322M lung 94.7% | HOP-62 NSCLC 99.3% | NCI-H460 lung 80.3% | HOP-92 NSCLC 88.2% | NCI-H522 lung 95% | A549/ATCC NSCLC 94.4% | 786-0 renal 98.3%

O=C(COc1ccc(NC(=O)Nc2ccc(Cl)c(Cl)c2)cc1)N=Nc1c(O)[nH]c2ccc(Br)cc12
active: NCI-H23 lung -10.7% | NCI-H226 lung -58.1% | NCI-H322M lung -15.4% | HOP-62 NSCLC -71.3% | NCI-H460 lung 7.45% | HOP-92 NSCLC -43.5% | NCI-H522 lung -64.7% | A549/ATCC NSCLC -45.8% | 786-0 renal -70.3% | COLO 205 colon -57%

O=C1NC(=O)/C(=C/c2ccccc2OCc2cc3ccccc3nc2Cl)S1
inactive: NCI-H23 lung 68.8% | NCI-H226 lung 75.4% | NCI-H322M lung 79.4% | HOP-62 NSCLC 33.6% | NCI-H460 lung 91.9% | HOP-92 NSCLC 56.8% | NCI-H522 lung 79.1% | A549/ATCC NSCLC 76.9% | 786-0 renal 78.2% | COLO 205 colon 117%

COCOc1ccc2c(=O)c(C)c(C(=O)N[C@@H](Cc3ccccc3)C(O)C(=O)NCCc3ccc(OC)cc3)oc2c1 (stereo partly specified)
inactive: NCI-H23 lung 109% | NCI-H226 lung 110% | NCI-H322M lung 103% | HOP-62 NSCLC 106% | NCI-H460 lung 133% | HOP-92 NSCLC 117% | NCI-H522 lung 98.4% | A549/ATCC NSCLC 100% | 786-0 renal 106% | COLO 205 colon 139%

O=C(NNc1nc2cc(F)ccc2n2c(CN3CC4CNCC4C3)ccc12)c1ccncn1 (stereo unspecified)
active: NCI-H226 lung 7.23% | NCI-H460 lung 5.26% | 786-0 renal -2.41%
inactive: NCI-H23 lung 30.7% | NCI-H322M lung 30.8% | HOP-62 NSCLC 38.3% | HOP-92 NSCLC 34.5% | NCI-H522 lung 32.1% | A549/ATCC NSCLC 17.8% | COLO 205 colon 10%

S=c1c2ccccc2nc2n1CCc1c-2[nH]c2ccccc12
inactive: NCI-H23 lung 62% | NCI-H226 lung 30.8% | NCI-H322M lung 60.6% | HOP-62 NSCLC 38.5% | NCI-H460 lung 71.2% | HOP-92 NSCLC 25.2% | NCI-H522 lung 56.7% | A549/ATCC NSCLC 68.2% | 786-0 renal 46.9% | COLO 205 colon 90.7%

COc1ccc2cc([C@H](C)C(=O)N/N=C/c3ccc(Br)cc3)ccc2c1
inactive: NCI-H23 lung 101% | NCI-H226 lung 103% | NCI-H322M lung 98.2% | HOP-62 NSCLC 90.1% | NCI-H460 lung 100% | HOP-92 NSCLC 103% | NCI-H522 lung 92% | A549/ATCC NSCLC 100% | 786-0 renal 95.4% | COLO 205 colon 108%

CC(C)CSc1nc(NCCc2c[nH]c3ccccc23)c(C#N)c(-c2ccccc2)n1
inactive: NCI-H23 lung 76.6% | NCI-H226 lung 51.3% | NCI-H322M lung 80.7% | HOP-62 NSCLC 68.8% | NCI-H460 lung 12.5% | HOP-92 NSCLC 61.7% | NCI-H522 lung 67.6% | A549/ATCC NSCLC 66.9% | 786-0 renal 47.1% | COLO 205 colon 50.2%

COc1ccc(C(=O)/C=C/c2c(F)cccc2Cl)cc1S(N)(=O)=O
active: NCI-H23 lung -16% | HOP-62 NSCLC 2.33% | NCI-H460 lung 3.49% | HOP-92 NSCLC 9.66% | NCI-H522 lung -61.1% | A549/ATCC NSCLC 8.28% | 786-0 renal 0.405%
inactive: NCI-H226 lung 22.2% | NCI-H322M lung 17.4%

CCCCNC(=S)Nc1ccc(OCc2nc3ccccc3[nH]2)cc1
inactive: NCI-H23 lung 70% | NCI-H226 lung 102% | NCI-H322M lung 80.7% | HOP-62 NSCLC 69.5% | NCI-H460 lung 69.7% | HOP-92 NSCLC 96.2% | NCI-H522 lung 36.2% | A549/ATCC NSCLC 49.7% | 786-0 renal 62.3%

Cn1cc(-c2nc(N)nnc2-c2c[nH]c3ccc(F)cc23)c2cccnc21
inactive: NCI-H23 lung 35.2% | NCI-H226 lung 38% | NCI-H322M lung 56.2% | HOP-62 NSCLC 20% | NCI-H460 lung 11.6% | HOP-92 NSCLC 46.5% | NCI-H522 lung 36.6% | A549/ATCC NSCLC 43.8% | 786-0 renal 52.5% | COLO 205 colon 53.5%

COc1ccc(-c2ccnc(SCc3cc4cc(Cl)ccc4[nH]c3=O)n2)cc1
inactive: NCI-H23 lung 57.8% | NCI-H322M lung 87.8% | NCI-H460 lung 19.6% | NCI-H522 lung 34.2% | A549/ATCC NSCLC 60.7% | COLO 205 colon 105%
active: NCI-H226 lung -32.1% | HOP-62 NSCLC -17.3% | HOP-92 NSCLC -32% | 786-0 renal -25.5%

O=C(O)c1ccc(-c2ccc(/C=N/NC(=O)c3[nH]c4ccc(Br)cc4c3-c3ccccc3)o2)cc1
active: HOP-62 NSCLC 9.47% | NCI-H460 lung 7.72% | HOP-92 NSCLC -8.72% | NCI-H522 lung -33.8%
inactive: NCI-H23 lung 18.3% | NCI-H226 lung 44.3% | NCI-H322M lung 37.5% | A549/ATCC NSCLC 49.5% | 786-0 renal 19.5%

COc1cc(-c2ccc(/C=N/NC(=O)c3[nH]c4ccc(Br)cc4c3-c3ccccc3)s2)cc(OC)c1OC
inactive: NCI-H23 lung 68.2% | NCI-H226 lung 54.4% | NCI-H322M lung 90.2% | HOP-62 NSCLC 74.2% | NCI-H460 lung 75.7% | HOP-92 NSCLC 69.7% | NCI-H522 lung 83.2% | A549/ATCC NSCLC 77.1% | 786-0 renal 58.3% | COLO 205 colon 108%

O=C(NNc1nc2cc(F)ccc2n2c(C(=O)N3CCN(C4CC4)CC3)ccc12)c1ncccn1
inactive: NCI-H23 lung 38.4% | NCI-H226 lung 11.4% | NCI-H322M lung 29.9% | HOP-62 NSCLC 20% | HOP-92 NSCLC 69.2% | NCI-H522 lung 67.1% | A549/ATCC NSCLC 24.5%
active: NCI-H460 lung 8.44% | 786-0 renal -9.79%

COc1cc2c(c(OC)c1OC)C(=O)CC(c1cccc(NC(=O)c3cccc([N+](=O)[O-])c3)c1)O2 (stereo unspecified)
active: NCI-H522 lung -7.5%
inactive: NCI-H23 lung 38.2% | NCI-H226 lung 38.4% | NCI-H322M lung 63.3% | HOP-62 NSCLC 47.9% | NCI-H460 lung 35.4% | HOP-92 NSCLC 17% | A549/ATCC NSCLC 43.8% | 786-0 renal 59.7%

Nc1n[nH]c2cccc(C#Cc3cccc(NC(=O)c4cccc(Cl)c4)c3)c12
active: HOP-92 NSCLC 9.55%
inactive: NCI-H23 lung 38.2% | NCI-H226 lung 45.8% | NCI-H322M lung 49.1% | HOP-62 NSCLC 33.6% | NCI-H460 lung 24.7% | NCI-H522 lung 11.4% | A549/ATCC NSCLC 24.7% | 786-0 renal 11.2%

CC12CC[C@@H]3[C@]4(C)COC(c5c(F)cccc5F)O[C@@H]4CC[C@@]3(C)[C@@H]1CC(C1=CCOC1=O)O2 (stereo partly specified)
inactive: NCI-H23 lung 62.1% | NCI-H226 lung 63.6% | NCI-H322M lung 79.9% | HOP-62 NSCLC 56.2% | NCI-H460 lung 96.3% | NCI-H522 lung 55.4% | A549/ATCC NSCLC 70.3% | 786-0 renal 46.8% | COLO 205 colon 91.7%
active: HOP-92 NSCLC -3.83%

COc1ccc(C(=O)/C=C/c2ccc3ccccc3c2)cc1S(N)(=O)=O
inactive: NCI-H226 lung 20.1% | NCI-H322M lung 11.3% | HOP-92 NSCLC 24.9%
active: NCI-H23 lung -23.7% | HOP-62 NSCLC -30.1% | NCI-H460 lung 2.36% | NCI-H522 lung -62.9% | A549/ATCC NSCLC -78.4% | 786-0 renal -89.2%

COc1cc(-c2nc3cc(Cl)c(Cl)cc3[nH]2)ccc1OCc1nnc(-c2cccs2)o1
inactive: NCI-H23 lung 47.4% | NCI-H226 lung 54.7% | NCI-H322M lung 75.3% | HOP-62 NSCLC 77.8% | NCI-H460 lung 38.8% | HOP-92 NSCLC 69% | NCI-H522 lung 51.8% | A549/ATCC NSCLC 11.7% | 786-0 renal 85.8%

O=C(O)c1ccc(-c2ccc(/C=N/NC(=O)c3[nH]c4ccc(Br)cc4c3-c3ccccc3)s2)cc1
active: NCI-H23 lung 8.04% | NCI-H460 lung 0.163% | HOP-92 NSCLC -4.63% | NCI-H522 lung -1.38%
inactive: NCI-H226 lung 22.8% | NCI-H322M lung 20.4% | HOP-62 NSCLC 28.5% | A549/ATCC NSCLC 23.1% | 786-0 renal 16.5%

COc1ccc(C(=O)/C=C/c2cccc(Cl)c2Cl)cc1S(N)(=O)=O
inactive: NCI-H226 lung 18.7% | NCI-H322M lung 11.5% | HOP-92 NSCLC 21.9%
active: NCI-H23 lung -15.6% | HOP-62 NSCLC -69.2% | NCI-H460 lung -0.608% | NCI-H522 lung -56.3% | A549/ATCC NSCLC -2.67% | 786-0 renal -71.2%

O=C(COc1ccc(NC(=O)Nc2ccc(Cl)c(Cl)c2)cc1)N=Nc1c(O)[nH]c2ccc(Cl)cc12
active: NCI-H23 lung -19.5% | NCI-H226 lung -42.8% | NCI-H322M lung -5.99% | HOP-62 NSCLC -61.3% | HOP-92 NSCLC -30.5% | NCI-H522 lung -55.8% | A549/ATCC NSCLC -39.1% | 786-0 renal -52.5%
inactive: NCI-H460 lung 14.1%

CC(C)Sc1nc(NCCc2c[nH]c3ccccc23)c(C#N)c(-c2ccccc2)n1
inactive: NCI-H23 lung 17.9% | NCI-H226 lung 33.8% | NCI-H322M lung 85.4% | HOP-62 NSCLC 31.9% | NCI-H522 lung 25.4% | A549/ATCC NSCLC 39.6% | COLO 205 colon 11.9%
active: NCI-H460 lung 6.33% | HOP-92 NSCLC 4.4% | 786-0 renal 1.53%
